These results are taken from PubChem BioAssay (NCATS).

The structures appear in SMILES notation. Results filed as inconclusive are left out. A number with no mark means an inactive call. Activity calls are given as the source filed them. Calls follow the shape of the dose curve; as a rule, active = well fitted curve in the direction sought with a large enough effect; inconclusive = small, poorly fitted or top-dose-only effect, or another doubt; inactive = no such curve, though single readings can be large; an effect the other way counts as inactive or inconclusive.

Test [1] relates to CRL-7250. Put plainly: Cytotoxic Profiling of Annotated Libraries Using Quantitative High-Throughput Screening (AID 1296008). Also: nearly all actives have a fitted effect of over 60% in size. Also: potency is read from the fitted curve at half-maximal effect. As to max response: % is scaled to controls: 0 for no effect and ±100 for the full control effect. As to conditions: Five cell lines viability, CellTiter-Glo ATP luminescence, 48-72 h; max response: active compounds read low. Put shortly:
(§1)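 Cytotoxicity was measured as CellTiter-Glo ATP luminescence, read after 10 min at room temperature. Compound treatment of the cells lasted 48 or 72 hr at 37 degrees Celsius in a qHTS format.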
(In general: In ATP-based viability assays light output follows the ATP content of the culture.)

The subject of test [2] is HEK293. The test is described as above. As to conditions: Five cell lines viability, CellTiter-Glo ATP luminescence, 48-72 h; max response: active compounds read low. Put shortly:
as §1

Test [3] has as its system HaCat. The test is described as above. The following applies: Five cell lines viability, CellTiter-Glo ATP luminescence, 48-72 h; max response: active compounds read low. The method, boiled down: as §1
The subject of test [4] is KB-3-1. The description is as above. The following applies: Five cell lines viability, CellTiter-Glo ATP luminescence, 48-72 h; max response: active compounds read low. The method, boiled down: as §1
Test [5] has as its system NIH3T3. The test is described as above. The following applies: Five cell lines viability, CellTiter-Glo ATP luminescence, 48-72 h; max response: active compounds read low. Put shortly: as §1
The subject of test [6] is HACAT. Kind of test: qHTS assay to identify novel small-molecules to repurpose for Merkel cell carcinoma treatment (AID 1296009). Also: nearly all actives have a fitted effect of over 60% in size. The following applies: MCC and control cell lines, CellTiter-Glo viability, 72 h; at 44.8 µM (top of the series) unless noted. The method, boiled down:
(§2)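 After compound transfer in DMSO, plates were kept 72 hr at 37 degree celsius. Luminescent ATP signal from CellTiter-Glo served as viability measure, normalized against DMSO and no-cell controls.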
Background: In qHTS, concentration-response curves come from the screen itself.

Test [7] concerns NIH3T3. Described as above. The following applies: MCC and control cell lines, CellTiter-Glo viability, 72 h; at 44.8 µM (top of the series) unless noted. Put shortly:
as §2

The subject of test [8] is C33A. Kind of test: Primary qHTS to identify gynecologic anti-cancer compounds using libraries of approved drugs and bioactive compounds (AID 1345084). Also: % is scaled to controls: 0 for no effect and ±100 for the full control effect; nearly all actives have a fitted effect of over 55% in size. As to conditions: Gynecologic cancer cell panel viability, ATPlite luminescence, 48 h; series mostly up to 57.5 µM. The method, boiled down: (§3)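 Luminescence from the ATPlite ATP-monitoring reagent indicates viable cell number; lower signal means cytotoxicity. Cells received compound 16 h after seeding and were exposed for 48 h across five concentrations.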

Test [9] relates to CAOV3. The test is described as above. The following applies: Gynecologic cancer cell panel viability, ATPlite luminescence, 48 h; series mostly up to 57.5 µM. Put shortly:
as §3

For test [10], the system named is CASKI. Described as above. The following applies: Gynecologic cancer cell panel viability, ATPlite luminescence, 48 h; series mostly up to 57.5 µM. The method, boiled down:
as §3

Test [11] concerns Es-2. The description is as above. The following applies: Gynecologic cancer cell panel viability, ATPlite luminescence, 48 h; series mostly up to 57.5 µM. The method, boiled down: as §3
Test [12] deals with HeLa. The description is as above. The following applies: Gynecologic cancer cell panel viability, ATPlite luminescence, 48 h; series mostly up to 57.5 µM. The method, boiled down:
as §3

For test [13], the system named is Hek293T. The test is described as above. As to conditions: Gynecologic cancer cell panel viability, ATPlite luminescence, 48 h, control line for the selectivity index; series mostly up to 57.5 µM. Put shortly: as §3
Test [14] has as its system JEG-3. Described as above. The following applies: Gynecologic cancer cell panel viability, ATPlite luminescence, 48 h; series mostly up to 57.5 µM. Put shortly:
as §3

Test [15] has as its system OV90. The test is described as above. The following applies: Gynecologic cancer cell panel viability, ATPlite luminescence, 48 h; series mostly up to 57.5 µM. Put shortly:
as §3

Turning to `NC(=O)[C@@H]1CC[C@H](c2ccc(OCc3ccccc3F)cc2)N1`, the max response in [1] was -6.02%; in [2], 2.17%; in test [4] it was -8.37%. The outcome in test [3], in test [5], in test [6], in test [7] and in [10] was inactive. Moreover, the Potency entry in [8], in [9], in [11], in test [12], in test [13] and in test [14] was “inactive” throughout.

As to `COc1cccc(OC)c1-c1cc(C(=O)N[C@@H](CC(C)C)C(=O)O)nn1-c1ccnc2cc(Cl)ccc12`, the call in test [1], in test [3], in [4], in test [5], in test [6] and in test [7] was inactive. For the same compound, the compound was called inactive in test [10]. In addition, in test [2], the max response is -1.22%. The Potency result in test [8], in [9], in test [11], in [12], in test [13] and in test [14] was “inactive” throughout. For the same compound, the Potency entry in test [15] was “inactive”.

As for `COc1cc(O)cc(C)c1C(=O)O[C@H]1[C@@H](O)[C@@H](n2ccc(=O)[nH]c2=O)O[C@@H]1CO`, the max response was -0.148% in test [1], -4.61% in [2] and -0.769% in test [4]. For the same compound, the compound was classed as inactive in [3], in test [5] and in test [10]. In addition, the outcome in [6] and in [7] was “inactive [at 17.4 µM]” in each case. Also, the Potency result in test [8], in test [9], in test [11], in test [12], in test [13] and in test [14] was “inactive” in each case. The Potency entry in test [15] is “inactive”.

In the case of `C[C@H]1CC[C@@]2(OC1)O[C@H]1CC3C4CC[C@H]5C[C@@H](O[C@@H]6O[C@H](CO)[C@H](O[C@@H]7O[C@H](CO)[C@@H](O)[C@H](O[C@@H]8OC[C@@H](O)[C@H](O)[C@H]8O)[C@H]7O[C@@H]7O[C@H](CO)[C@@H](O)[C@H](O)[C@H]7O)[C@H](O)[C@H]6O)[C@H](O)C[C@]5(C)C4=CC(=O)[C@]3(C)[C@H]1[C@@H]2C` (stereo partly specified), the max response in [1] is -0.886%; in test [2] it was 3.61%. The result in test [3], in [4] and in test [5] was inactive. In addition, the outcome in test [6] and in test [7] was “inactive [at 9.27 µM]” each time. In addition, the activity change, negative = cytotoxicity in test [8] was 4.61% [at 11.6 µM]; in [9] it was 5.57% [at 11.6 µM]; in test [10], -2.7% [at 11.6 µM]; in test [11], -0.121% [at 11.6 µM]; in test [12], 9.97% [at 11.6 µM]; in [13], 0.949% [at 11.6 µM]. For the same compound, the activity change, negative = cytotoxicity in test [14] was -0.32% [at 11.6 µM]; in [15] it was -5.92% [at 11.6 µM].

Regarding `CC(C)(Oc1ccc(-c2nc3cc(Cl)ccc3s2)cc1)C(=O)O`, the compound was called inactive in [1], in test [3], in [5], in test [6] and in test [7]. The max response in test [2] was -8.75%; in test [4] it was 5.1%.

As to `COc1ccc(CCc2nc3cc(-c4c(C)noc4C)ccc3n2C[C@H](C)N2CCOCC2)cc1Cl`, the max response was -8.27% in test [1] and -12.6% in test [4]. In test [2], the Potency is 18.4 µM (active). The call in [3], in test [5], in test [6], in test [7] and in [10] was inactive. Besides, the Potency entry in [8], in [9], in [11], in [12], in test [13] and in test [14] was “inactive” in each case. Further, the Potency result in test [15] is “inactive”.

Turning to `CC1(C)CC[C@]2(C(=O)O[C@@H]3O[C@H](CO[C@@H]4O[C@H](CO[C@@H]5O[C@H](CO)[C@H](O)[C@H](O)[C@H]5O)[C@@H](O)[C@H](O)[C@H]4O)[C@@H](O)[C@H](O[C@@H]4O[C@H](CO)[C@@H](O)[C@H](O)[C@H]4O)[C@H]3O)[C@H](O)C[C@]3(C)C(=CCC4[C@@]5(C)CC[C@H](O[C@@H]6OC[C@@H](O)[C@H](O)[C@H]6O)[C@@](C)(C(=O)O)C5CC[C@]43C)[C@@H]2C1` (stereo partly specified), the max response is 2.11% in [1] and -1.97% in [2]. Also, the call in [3], in [4] and in test [5] was inactive. For the same compound, the outcome in [6] and in test [7] was “inactive [at 9.27 µM]” in each case. Moreover, the activity change, negative = cytotoxicity is 12.5% [at 6.55 µM] in test [8]; 1.69% [at 6.55 µM] in test [9]; -1.12% [at 6.55 µM] in [10]; -9.51% [at 6.55 µM] in [11]; 2.81% [at 6.55 µM] in test [12]; -1.44% [at 6.55 µM] in [13]. The figures for the activity change, negative = cytotoxicity in test [14] and in test [15] were -1.76% [at 6.55 µM] and 12% [at 6.55 µM], respectively.

As for `C/C=C1/[C@H](O[C@@H]2O[C@H](CO)[C@@H](O)[C@H](O)[C@H]2O)OC=C(C(=O)OC)[C@H]1CC(=O)OCCc1ccc(O)c(O)c1`, the max response in test [1] is -12.9%; in test [2], -8.69%; in test [4], 4.42%. Further, the call in [3], in test [5] and in test [10] was inactive. The outcome in test [6] and in test [7] was “inactive [at 17.4 µM]” throughout. For the same compound, the Potency entry in [8], in test [9], in test [11], in test [12], in test [13] and in test [14] was “inactive” in each case. Further, the Potency result in [15] is “inactive”.

For the compound `C=C(COC(=O)CC(C)C)C1Cc2cc(C(C)=O)ccc2O1` (stereo unspecified), the result in test [1], in [3], in [5], in test [6], in test [7] and in [10] was inactive. Also, the max response is -2.29% in test [2] and 4.45% in test [4]. Further, the Potency entry in test [8], in [9], in test [11], in [12], in test [13] and in [14] was “inactive” in each case. In addition, in [15], the Potency entry is “inactive”.

On to `CC(=O)OC[C@]12[C@@H](OC(=O)c3ccoc3)C[C@@H]3[C@@H](OC(C)=O)[C@]1(OC3(C)C)[C@@](C)(O)C[C@H](OC(=O)c1ccoc1)[C@@H]2OC(=O)c1ccoc1`, for which the max response was -3.29% in test [1], -2.85% in [2] and 2.58% in [4]. The compound was classed as inactive in test [3], in test [5] and in [10]. Further, the outcome in test [6] and in [7] was “inactive [at 17.4 µM]” in each case. In addition, the Potency result in test [8], in test [9], in [11], in test [12], in test [13] and in test [14] was “inactive” in each case. In addition, the Potency entry in [15] is “inactive”.

Regarding `C/C=C/C=C/C1=C2C(=O)C3(C)C4C(C(=O)CC(O)/C=C/C)=C(O1)C1(C)C2C2(C)OC1(O)C4(C)OC23O` (stereo unspecified), the compound was classed as inactive in test [1], in test [3], in [5] and in [10]. For the same compound, the max response in test [2] was -2.55%; in test [4] it was 3.96%. Further, the outcome in test [6] and in test [7] was “inactive [at 17.4 µM]” in each case. The Potency result in test [8], in test [9], in test [11], in test [12], in [13] and in test [14] was “inactive” throughout. Further, the Potency entry in test [15] was “inactive”.

Regarding `CNc1nc(C)nc(N[C@H]2CCC[C@@H](C(=O)NCc3ccc(C#N)cc3C(F)(F)F)C2)n1`, the compound was called inactive in [1], in test [3], in [5], in test [6], in [7] and in test [10]. Besides, the max response was -15.3% in test [2] and -5.41% in test [4]. Further, the Potency entry in test [8], in test [9], in [11], in test [12], in [13] and in [14] was “inactive” each time. For the same compound, the Potency result in test [15] is “inactive”.
